Sfp PPTase inh: qHTS Assay for Inhibitors of Bacillus subtilis Sfp phosphopantetheinyl transferase (PPTase). hit rate 3.5% among 310,000. Biochemical Sfp PPTase activity, qHTS. 4'-phosphopantetheinyl transferase ffp (Bacillus subtilis), Q9F4F7. Potency, µM, without a hit: largest response in the series, negative = inhibition, hits mostly inhibitors; active = well fitted curve in the direction sought with a large enough effect; inconclusive = small, poorly fitted or top-dose-only effect, or another doubt; inactive = no such curve, though single readings can be large; an effect the other way counts as inactive or inconclusive;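 note: the enzyme is Sfp with the accession as filed and its product quenches rhodamine fluorescence; potency is the fitted concentration of half-maximal effect; 0% = enzyme reaction without inhibitor and -100% = no enzyme wells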
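Buffer: 50 mM Hepes-Na pH 7.6, 10 mM MgCl2, 0.01% Nonidet P-40, 0.01% BSA. Enzyme 15 nM, pre-exposed to compound 15 min; substrates then added and fluorescence change tracked over 30 min.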
GoLoco inh red: qHTS Assay for Inhibitors of RGS12 GoLoco Motif Activity (Red Fluorophore); Guanine nucleotide-binding protein G(i) subunit alpha-1 (Homo sapiens), P63096; Gai1:RGS12 GoLoco peptide FP, rhodamine, 10 min; Potency, µM (series often up to 61.6 µM), for inactives: at the top dose activity, negative = inhibition, most hits filed as inhibitors; hit rate 0.44% among 230,000; active = well fitted inhibition curve with a large enough effect, not every such curve was filed as active; inactive = no such curve, though single readings can be large or run the other way; note: potency is the fitted concentration of half-maximal effect; nearly all actives have a fitted effect of over 30% in size
KDM4E inh: qHTS Assay for Inhibitors of Human Jumonji Domain Containing 2E (JMJD2E) | Potency, µM (doses to about 57.1 µM), inactives show at the highest dose activity change, negative = inhibition, usual class: inhibitors | AID 2147, 2009 | Lysine-specific demethylase 4E (Homo sapiens), B2RXH2 | hit rate 1.6% among 230,000 | JMJD2E catalytic domain, FDH-coupled NADH fluorescence (FDH is formaldehyde dehydrogenase);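 note: potency is the fitted concentration of half-maximal effect; 0% = wells with enzyme and -100% = buffer wells without enzyme; nearly all actives have a fitted effect of over 50% in size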
Target sequence (B2RXH2 1-337 limits assumed): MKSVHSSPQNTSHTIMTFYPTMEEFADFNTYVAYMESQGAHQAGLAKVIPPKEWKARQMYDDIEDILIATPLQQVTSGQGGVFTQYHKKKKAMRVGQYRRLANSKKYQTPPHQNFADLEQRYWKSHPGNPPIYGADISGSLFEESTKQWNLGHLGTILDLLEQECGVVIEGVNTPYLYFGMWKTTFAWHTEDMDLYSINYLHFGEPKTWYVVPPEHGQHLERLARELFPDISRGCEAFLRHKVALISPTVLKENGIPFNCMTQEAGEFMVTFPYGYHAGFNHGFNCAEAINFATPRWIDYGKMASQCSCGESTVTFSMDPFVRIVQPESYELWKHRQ
NPSR antag: qHTS Assay for Antagonists of the Neuropeptide S Receptor: cAMP Signal Transduction | Q6W5P4 | CHO-NPSR cells, cAMP TR-FRET, antagonist mode | Potency, µM (highest dose often 38.3 µM), without a hit: at the highest dose activity change, negative = inhibition, usual class: inhibitors | hit rate 1% among 220,000; active = well fitted curve in the direction sought with a large enough effect; inconclusive = small, poorly fitted or top-dose-only effect, or another doubt; inactive = no such curve, though single readings can be large; an effect the other way counts as inactive or inconclusive; note: potency is the fitted concentration of half-maximal effect; nearly all actives have a fitted effect of over 50% in size
FBPA coupling cs: qHTS Assay for Inhibitors of Fructose-1,6-bisphosphate Aldolase from Giardia Lamblia: Coupling assay counterscreen; coupling enzyme system counterscreen, AmpLite Red fluorescence; AID 2472, 2010; activity change, negative = inhibition, % at 58.2 µM, hits read low; hit rate 0.67% among 290,000; in the data active = activity change below about -30%
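Counterscreen of the coupled detection system alone, without aldolase: glyceraldehyde-3-phosphate coupling enzymes plus AmpLite Red readout. Compounds at 57.5 uM final, 10 min RT preincubation, 20 min RT reaction, fluorescence 525/598 nm.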
ALDH1A1 inh: qHTS Assay for Inhibitors of Aldehyde Dehydrogenase 1 (ALDH1A1); hit rate 7.3% among 220,000; AID 1030, 2008; Aldehyde dehydrogenase 1A1 (Homo sapiens), P00352; Purified ALDH1A1, NADH fluorescence, propionaldehyde substrate; Potency, µM (titrated, usually from 75.3 µM), without a hit: at the highest dose activity, negative = inhibition, actives largely listed as inhibitors;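 note: potency is the fitted concentration of half-maximal effect; plate controls were no enzyme wells and a reference inhibitor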
* marks the source's active call; other numbers are inactive results; ? = inconclusive; . = no result shown; ! = not confirmed by another sample; [ ] = remark or other dose. A selection: hits, their analogues and other compounds. The true share with any hit is near 8.5%. Unless noted, calls come from the whole dose curve; as a rule, active = well fitted inhibition curve with a large enough effect (not every such curve was filed as active); inconclusive = small, poorly fitted or top-dose-only effect, or another doubt; inactive = no such curve, though single readings can be large or run the other way. Unless noted, % is set by controls: 0 for no effect and ±100 for the full control effect.

SMILES | Sfp PPTase inh | GoLoco inh red | KDM4E inh | NPSR antag | FBPA coupling cs | ALDH1A1 inh
COc1cc2[nH]c(C(=O)Nc3ccc(F)cc3)cc2c(OC)c1OC | 3% | . | . | . | -3 | .
Cc1ccc(-c2cc(-c3ccccc3)c3c(N)c(S(C)(=O)=O)sc3n2)cc1 | ? | 76% | ? | -4%[46.1 µM] | 1 | ?
O=C(CN1CCOCC1)NCc1ccccc1 | 0% | 3% | -3% | 0%[46.1 µM] | 2 | -6%
COc1cc(CC(=O)OCc2ccccc2F)cc(OC)c1OC | 14% | . | . | . | -2 | .
CC1(C)CC(=S)Nc2ccccc2S1 | 28µM* | -3% | -5% | -6%[46.1 µM] | -2 | 10µM*
CN(C)/C=C1\C(=O)N(c2ccc([N+](=O)[O-])cc2)N=C1c1ccccc1 | -8% | -8% | -6% | 3%[46.1 µM] | 0 | 25µM*
COCCCN(C(=S)Nc1c(C)cc(C)cc1C)C(C)c1ccccn1 (stereo unspecified) | 22µM* | 3% | 5% | -6% | 1 | 8%
O=C(Nc1cccc(OC(F)(F)F)c1)c1ccc(Br)o1 | -7% | -6% | -29% | 1%[46.1 µM] | -20 | 22µM*
COC(=O)C1CCN(C(=O)Cc2c(OC)ccc3cc(Br)ccc23)CC1 | 56µM* | 40% | -3% | -30% | -7 | 2%
O=C1NC(=S)N/C1=C/c1cccc([N+](=O)[O-])c1 | 11% | 4% | -3% | -7% | -1 | -1%
COc1ccc(N2C(=O)/C(=C3/C=CC=CN3C)SC2=S)cc1 | 50µM* | 5% | -3% | -5% | -4 | ?
CC1(C)CC(NC(=O)C2CCN(S(=O)(=O)c3ccc(F)cc3)CC2)CC(C)(C)N1 | 5% | . | . | . | . | .
COc1ccc(N(CC(=O)NCCSCc2ccco2)S(=O)(=O)c2ccc(C)cc2)cc1 | -22% | -8% | -7% | 30% | -2 | 20µM*
CC(C)CN(C(=O)CN1CCN(c2ccc([N+](=O)[O-])cc2)CC1)c1c(N)n(CC(C)C)c(=O)[nH]c1=O | 16% | 7% | -2% | -3% | -1 | ?
COCC(=O)Nc1ccc(Nc2ccccc2)cc1 | 71µM* | 14% | -4% | -16%[46.1 µM] | -1 | -8%
CCOC(=O)CSc1n[nH]c(=S)s1 | ? | -10% | 10µM* | -10%[7.67 µM] | -2 | .
Cc1cc(C)n(CCNC(=O)c2cc(COc3ccc(F)cc3Cl)on2)n1 | -13% | 6% | -1% | 46% | -3 | 1%
CCOC(=O)c1nnn(-c2nonc2N)c1CN1CCCCCC1 | 7% | 7% | -12% | -29%[46.1 µM] | -3 | 2.2µM*
Nc1ccc(C(=O)OCc2ccncc2)cc1[N+](=O)[O-] | 11% | 5% | 13% | -8% | 4 | 3%
Cc1ccc([N+](=O)[O-])cc1NC(=O)CN1CCCCC1 | 7% | 11% | 1% | 9%[46.1 µM] | -1 | 3%
Cc1ccc2c(CSc3nnc(N)s3)cc(=O)oc2c1 | -19% | 9% | -10% | -8%[46.1 µM] | 5 | 22µM*
CCOC(=O)N1CCN(C(=O)CSc2nnc(Cc3cccn3C)n2CCc2ccccc2)CC1 | 1% | 2% | -30% | -22%[46.1 µM] | 1 | ?

High-throughput results deposited in PubChem by National Center for Advancing Translational Sciences (NCATS).
